Shown are actives, neighbours in structure and some others; about 2.8% of the full set was active somewhere.
KDM5B inh: Primary screen for KDM5B Histone Demethylases FDH-coupled qHTS | Lysine-specific demethylase 5B (Homo sapiens), Q9UGL1 | KDM5B demethylase, FDH-coupled NADH fluorescence (FDH is formaldehyde dehydrogenase) | Potency, µM (top dose mostly 57.7 µM), usual class: inhibitors | 2.6% of 220,000 active | AID 1347165, 2019; active means well fitted inhibition curve with a large enough effect; inconclusive means small, poorly fitted or top-dose-only effect; inactive means no such curve, though single readings can be large or run the other way; further: potency means the concentration at half of the fitted maximal effect; 0% is about no effect; nearly all actives have a fitted effect of over 70% in size
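Inhibition is measured as reduced NADH fluorescence generation from FDH coupling to formaldehyde release. Truncated KDM5BΔAP at 200 nM final acts on H3K4me3 peptide (12.5 µM in substrate mix) in pH 7.5 HEPES buffer with Tween-20, 30 min, room temperature.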
IP6K1 inh: Primary qHTS assay for small molecule inhibitors of Inositol hexaphosphate kinase 1 (IP6K1); 0.81% of 140,000 active; activity change, % (series mostly up to about 58 µM); IP6K1 kinase, ADP-Glo luminescence, 2 h; active compounds read low; Inositol hexakisphosphate kinase 1 (Homo sapiens), Q92551; in the data active means activity change below about -25%; further: on the % scale 0 is the no-effect control and ±100 the full control effect
Target sequence (Q92551 whole entry, looked up): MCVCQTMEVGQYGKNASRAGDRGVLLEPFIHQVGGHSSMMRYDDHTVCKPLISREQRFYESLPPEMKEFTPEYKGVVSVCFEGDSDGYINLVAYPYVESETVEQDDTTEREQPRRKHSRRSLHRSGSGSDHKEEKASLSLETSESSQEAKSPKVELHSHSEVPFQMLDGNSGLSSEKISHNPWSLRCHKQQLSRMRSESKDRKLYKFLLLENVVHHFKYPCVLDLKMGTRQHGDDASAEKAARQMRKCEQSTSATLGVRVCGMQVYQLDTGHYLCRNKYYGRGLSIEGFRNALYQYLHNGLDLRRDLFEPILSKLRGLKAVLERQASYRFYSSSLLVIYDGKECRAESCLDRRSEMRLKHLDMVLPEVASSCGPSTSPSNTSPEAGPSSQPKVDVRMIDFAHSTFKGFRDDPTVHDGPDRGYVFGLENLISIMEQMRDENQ
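ADP-Glo luminescence measures ADP made by human IP6K1 during a 2 h RT reaction with ATP/IP6 (mix at 1.3 mM/130 uM); top library doses 57.5 and 19.1 uM final.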
* = called active by the depositor; ! = not active in a repeat.

Screening Cc1ccc(C(=O)N2CCC3(CC2)N=C(c2ccc(C)cc2)NO3)cc1 returned KDM5B inh inactive and IP6K1 inh -19.
For O=C(O)c1ccc2c(c1)n(Cc1ccc(F)cc1)c(=O)c1ccnn12 the results were KDM5B inh 20µM* and IP6K1 inh -4.
For Cc1ccc(CN2CCOc3ccc(CCC(=O)NCC4CC4)cc3C2)o1 the results were IP6K1 inh -5.
Screening COc1ncccc1-c1cc(C(=O)NCc2c(C)cc(C)[nH]c2=O)c2c(c1)N(C(C)C)CCO2 returned KDM5B inh 28µM* and IP6K1 inh -7.
For COc1cccc(CNC(=O)Cn2c(=O)[nH]c3c(-c4ccccc4F)c[nH]c3c2=O)c1 the results were KDM5B inh inactive.
O=C(COc1ccc(F)cc1)NCC(=O)N1CCN(c2ccccn2)CC1 was read as KDM5B inh 25µM* and IP6K1 inh -4.
Screening Cc1noc(C)c1-c1nccc2c(=O)cc(-c3ccccn3)oc12 returned KDM5B inh 28µM* and IP6K1 inh -10.
For CC(C)=CC1C(C(=O)N(C)CC(=O)NC(C)(C)C)C1(C)C (stereo unspecified) the results were KDM5B inh inactive.
Screening O=C(CSc1ncc(-c2cccc(Br)c2)o1)NC1CCCC1 returned KDM5B inh inactive.
For CCOCCCNc1ncnc2c1CN(C1CCCCC1)C(=O)CN2C the results were IP6K1 inh 6.
Screening O=C(Cc1ccccn1)NC1CCN(c2nc3ncccc3o2)CC1 returned KDM5B inh 25µM*! and IP6K1 inh -10.
CN(C)C[C@@H]1CN(c2ncccn2)C[C@H]1NC(=O)NCCc1ccccc1 was read as KDM5B inh inconclusive and IP6K1 inh 3.
For Cc1noc(-c2cccs2)c1C(=O)NCCc1cccs1 the results were KDM5B inh inconclusive and IP6K1 inh -12.
`O=C1CC2(CCN(C(=O)C3CCCN(C(=O)c4ccc(F)cc4)C3)CC2)Oc2ccccc2N1` (stereo unspecified) gave IP6K1 inh -6.
`COc1ccc(-c2ccc3nnc(CNC(=O)COc4ccc(F)cc4)n3n2)cc1` gave KDM5B inh 28µM* and IP6K1 inh 8.
For CCc1noc(-c2cccn3c(CNC(=O)Cc4ccc(Cl)cc4)nnc23)n1 the results were KDM5B inh 25µM* and IP6K1 inh -2.
For O=C(Cc1ccccc1)Nc1sc2c(c1C(=O)Nc1ccccc1Cl)CCCCC2 the results were KDM5B inh inactive and IP6K1 inh -2.
For CNC(=O)c1cnn2cc(C)ccc12 the results were KDM5B inh 32µM* and IP6K1 inh -4.
For CN(C)c1nc(CNC(=O)c2cc(S(N)(=O)=O)ccc2F)cs1 the results were KDM5B inh inactive and IP6K1 inh -2.
`CCOC(=O)[C@H]1CCOCC[C@H]1N(Cc1ccccc1)C(=O)OCC(C)C` gave IP6K1 inh 14.
`O=C(Cc1ccsc1)N1CCOc2ccc(CN3CCCCCC3)cc2C1` gave IP6K1 inh 11.
For CCCn1nc(C(=O)NN2C(=O)NC3(CCCCC3)C2=O)c2ccccc2c1=O the results were KDM5B inh inactive.
Screening O=C(NC1CCCC1)c1cc(C2CC2)nc2onc(C3CCCN3)c12 (stereo unspecified) returned KDM5B inh inconclusive and IP6K1 inh 6.
CSCC(=O)Nc1nn(-c2ccc(F)cc2)c2cccc(N3CCOCC3)c12 was read as KDM5B inh 25µM* and IP6K1 inh 35.
For Cc1ccc2oc(C(=O)Nc3nonc3-c3ccc(C(C)C)cc3)cc(=O)c2c1 the results were KDM5B inh inactive.
For Cc1ccccc1-c1cnc2[nH]cc(CC(=O)Nc3ccccc3)c2c1 the results were KDM5B inh 35µM* and IP6K1 inh 8.
C#CCNC(=O)c1nc(-c2ccccc2OC)c2ccccn12 was read as KDM5B inh 100µM* and IP6K1 inh -21.
For c1ccc2c(CNC3CCCCC3)cccc2c1 the results were KDM5B inh inactive.
For NC(=O)COc1ccc(C(=O)N[C@@H]2CN(C(=O)NC3CCCCC3)CCC[C@H]2O)cc1 the results were KDM5B inh inactive and IP6K1 inh 4.
For O=C(NCc1ccccc1)c1ccc2nnc(Cc3ccco3)n2c1 the results were IP6K1 inh -14.
Screening CC1(C(=O)NCCCn2ccnc2)CCc2cnc(NCc3ccccc3)nc21 (stereo unspecified) returned KDM5B inh 40µM* and IP6K1 inh 2.
`COc1ccccc1NC(=O)Nc1cccc(-c2ccc(N3CCOCC3)nn2)c1` gave KDM5B inh inactive and IP6K1 inh -4.
COc1cc(NC(=O)CSc2ncnc3nc[nH]c23)cc(OC)c1OC was read as KDM5B inh inactive.
`O=C(NC1CCN(c2nc3ncccc3o2)CC1)c1ccccc1Cl` gave KDM5B inh inconclusive and IP6K1 inh -11.
For Cc1c(CC(=O)NC(C)C2CC2)c2c(n1Cc1ccccc1F)CCCC2=O (stereo unspecified) the results were KDM5B inh inactive and IP6K1 inh -6.
For CN(C)C(=O)Cc1c[nH]c2ncc(-c3cccnc3)cc12 the results were KDM5B inh inactive and IP6K1 inh 0.
Screening CCCCc1ccc(NC(=O)Cn2ccn3nc(-c4ccccc4)c(CO)c3c2=O)cc1 returned KDM5B inh 25µM* and IP6K1 inh 10.
`Cc1noc(C)c1C(=O)N1CC(CN2C(=O)c3c(c(C)nn3-c3ccccc3)C2C2CC2)C1` (stereo unspecified) gave IP6K1 inh 0.
`COCC(=O)N1CCC(C(=O)N2CCCC2c2nc3ccncc3[nH]2)CC1` (stereo unspecified) gave IP6K1 inh -1.
Screening COCCNC(=O)c1ccc2c(c1)N(C)C(CC(=O)NCc1ccncc1)CO2 (stereo unspecified) returned KDM5B inh inconclusive and IP6K1 inh -2.
For COCc1ccc2c(c1)c(OC(C)(C)C(=O)NCCCn1ccnc1)nn2CCC(C)C the results were KDM5B inh 35µM* and IP6K1 inh 5.
`Cc1nc2c(c(-c3ccc(O)cc3)n1)CN(Cc1ccc(F)cc1)CC2` gave KDM5B inh inactive and IP6K1 inh 0.
For N#Cc1cccc(-c2cn3c(n2)N(C(=O)COc2ccccc2)CCC3)c1 the results were KDM5B inh 28µM* and IP6K1 inh -3.
CCc1nc2c(NC(=O)c3ccc(F)c(Cl)c3)cccn2n1 was read as KDM5B inh 25µM* and IP6K1 inh 14.
Screening Cc1ccc(C(=O)NCCn2ccn3nc(-c4ccc(C)cc4C)cc3c2=O)cc1 returned KDM5B inh inactive and IP6K1 inh 0.
For CC(Oc1cccc(Cl)c1)C(=O)NCc1nnc2ccc(-c3ccccc3)nn12 (stereo unspecified) the results were KDM5B inh inconclusive and IP6K1 inh 8.
`O=c1c2nc(-c3ccccc3)ccc2ncn1Cc1ccccn1` gave KDM5B inh 40µM* and IP6K1 inh 18.

Screening results deposited in PubChem by National Center for Advancing Translational Sciences (NCATS).
